Bioassay records as filed in PubChem BioAssay.
Compounds with a hit are over-represented: about 2.8% of the library has one in this group of screens.
TWEAK Fn14 block: TWEAK-Fn14 signaling inhibition; TWEAK-stimulated Fn14 reporter cells, luciferase luminescence, 8 h; inhibition, % at 10 µM; 2% of 360,000 active; AID 1159606; in the data active means inhibition above about 50%
LGR2 inh: Drosophila LGR2 receptor signaling inhibition; HEK293 LGR2, CRE-luciferase, bursicon-stimulated, 4 h; inhibition, % at 9.99 µM; 0.35% of 380,000 active;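 active means drop in luminescence signal, shown as inhibition above about 50% in the replicate tests, limit read from the data, passing the limit was not always enough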;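 further: agonist challenge used bursicon conditioned medium at about half maximal strength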
EWS-Fli block: blocks EWS/Fli oncoprotein-driven transcription | A673 NR0B1-luciferase reporter, viability-normalised | AID 651661 | 0.67% of 350,000 active | inhibition, % at 12.6 µM;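 active means mean inhibition of at least 50% after viability correction, with every replicate also passing that limit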;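 further: firefly luciferase signal divided by Alamar Blue viability fluorescence both relative to DMSO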
PAX8 inh HTS: PAX8 transcriptional activity inhibition; RMG-I TPO-luciferase reporter, SteadyGlo, 24 h; inhibition, % at 12.6 µM; 1.2% of 360,000 active; AID 652154;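 active means mean replicate inhibition at least 60% with every replicate also reaching 60%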;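 further: luciferase light reporting Pax8 driven TPO promoter activity; plate controls were median of neutral control wells for no effect and mitoxantrone controls for full effect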
TROY signal inh: inhibitors of TROY-dependent NF-kB signaling. Q293 LMP1-TROYcd NF-kB luciferase reporter, 4 h. AID 1347056. inhibition, % at 10 µM. 0.98% of 360,000 active;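 active means compounds whose plate-normalised and pattern-corrected inhibition of the luciferase reporter signal at the single screening dose is 50% or more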
Starred values were filed as active, the others as inactive; / = no result given.

SMILES | TWEAK Fn14 block | LGR2 inh | EWS-Fli block | PAX8 inh HTS | TROY signal inh
Cc1ccc(C)c(NC(=O)CSc2nc3nc(-c4cccs4)cc(C(F)(F)F)c3c(=O)[nH]2)c1 | 6.9 | -0.6 | 7.4 | 3.6 | 53.4*
Cc1noc(C)c1S(=O)(=O)Nc1ccc2c(c1)C(=O)N([C@H](C)CO)C[C@H](C)[C@@H](CN(C)C(=O)C1CCCCC1)OCCCC[C@H](C)O2 | / | -4.5 | 8.1 | 11.4 | /
Cc1ccc(NC(=O)N2CCc3ccccc32)cc1 | 65.3* | / | / | -101.6 | -16.5
O=C(O)c1cccc(Nc2nc(N3CCOCC3)nc(N3CCOCC3)n2)c1 | -3.1 | 7.9 | / | / | 0.9
Cc1ccc(C)c(NC(=O)CSc2nc(N)c(NC(=O)c3cccs3)c(=O)[nH]2)c1 | 10.6 | 7.0 | 0.7 | -9.0 | 6.3
Cc1ccc(OCC(=O)Nc2ccc3c(c2)OCCO3)cc1C | 53.5* | -44.4 | 21.7 | -42.6 | 44.1
Cc1cc(C)c2nc(C(F)(F)F)c(C#N)c(N)c2c1 | 70.4* | / | / | / | 21.9
COc1ccc(NC(=O)N2C[C@H]3[C@@H](c4ccccc42)[C@H](CO)N3C(=O)C2CCCCC2)cc1 | / | -22.2 | -13.3 | -10.8 | /
N=c1c[n+](N2CCOCC2)[n-]o1 | 72.4* | 10.2 | -7.6 | -18.9 | 15.2
COc1cccc(C(=O)NNC(=O)c2ccccc2)c1 | 5.7 | -25.6 | -49.5 | -38.0 | -9.5
Nc1ccc(O)c(-c2nc3ccccc3s2)c1 | 11.9 | / | / | -30.6 | -9.4
COc1cc2c(cc1OC)CN(CCOc1ccc(Br)cc1)CC2 | -9.0 | -3.4 | 3.1 | 8.0 | 10.2
C[C@@H]1CN([C@@H](C)CO)C(=O)Cc2cc(NC(=O)CCCCCC(=O)Nc3ccccc3N)ccc2O[C@H]1CN(C)S(C)(=O)=O | / | 4.9 | 8.3 | -8.1 | /
COc1ccc(/C=C/c2ccc3cccc(O)c3n2)cc1Br | 72.2* | -63.2 | -83.0 | -44.7 | 54.1*
C[C@@H](NC(=O)C[C@@H]1CC[C@@H](NC(=O)C2CCC2)[C@@H](CO)O1)c1ccccc1 | / | 4.2 | -3.2 | -3.3 | /
C[C@@H]1CN([C@@H](C)CO)C(=O)Cc2cc(N(C)C)ccc2O[C@H]1CN(C)S(=O)(=O)c1ccc(F)cc1 | / | -13.7 | -2.1 | 7.0 | /
Cn1cc(/C=C(\C(=O)O)C(C(=O)O)=C2CCCCC2)c2ccccc21 | 4.2 | 6.9 | 8.0 | 94.9* | 11.7
CCN(CC)S(=O)(=O)c1ccc(/C=C/C(=O)Nc2ccc(Br)cc2F)cc1 | 73.6* | 21.7 | / | 25.8 | 48.2
O=C(N[C@H]1CC[C@@H](CCNS(=O)(=O)c2ccccc2Cl)O[C@H]1CO)c1ccc(F)cc1 | / | 13.3 | 1.9 | -4.8 | /
CCOC(=O)C(C(C)=O)c1c(Br)c(O)c(O)c2c(C(=O)c3ccc(C)cc3)coc12 (stereo unspecified) | 75.5* | 24.5 | / | / | 10.6
Cc1cc(F)ccc1S(=O)(=O)N(C(=O)c1ccncc1)c1ccc(OC(=O)c2ccncc2)cc1 | 55.5* | 13.8 | -7.2 | 7.7 | 62.2*
CCOc1ccc(S(=O)(=O)N2CCN=C2c2ccccc2)cc1 | 25.3 | 16.4 | 54.6* | / | 12.4
c1ccc(-n2cnc3cc(NCc4ccccn4)ccc32)cc1 | 56.9* | -32.4 | -48.0 | / | 42.4
CC=Cc1ccc2n(c1=O)C[C@H]1[C@H](CO)[C@@H](C(=O)NC3CCCC3)N[C@@H]21 (mixture of isomers) | / | -7.1 | 15.8 | / | /
C[C@H](O)C#Cc1ccc2c(c1)O[C@@H](CN(C)Cc1ccc(-c3ccccc3)cc1)[C@H](C)CN([C@H](C)CO)S2(=O)=O | / | 2.4 | -6.4 | 94.0* | /
SMILES | TWEAK Fn14 block | LGR2 inh | EWS-Fli block | PAX8 inh HTS | TROY signal inh
COc1ccccc1NC(=O)c1nc(S(=O)(=O)Cc2ccccc2)ncc1Cl | 74.3* | -17.0 | 59.4* | 130.2* | 72.0*
O=[N+]([O-])c1cccc(C=NNC(=S)NC23CC4CC(CC(C4)C2)C3)c1 | 11.0 | -58.8 | -1.8 | -118.7 | 60.5*
COC(=O)CCS(=O)(=O)c1nc(-c2ccccc2)cc(C(F)(F)F)n1 | 90.5* | / | / | / | 12.2
CNC[C@@H]1Oc2ccc(NC(=O)Cn3cnnn3)cc2C(=O)N([C@H](C)CO)C[C@H]1C | / | 14.8 | -3.8 | / | /
O=C(C[C@@H]1C=C[C@H](NC(=O)C2CC2)[C@H](CO)O1)NCc1ccncc1 | / | -4.5 | 3.3 | -4.7 | /
CCCC(=O)NC(c1ccco1)c1cc([N+](=O)[O-])c2cccnc2c1O (stereo unspecified) | 23.8 | -3.3 | 19.6 | 13.6 | 12.5
CCn1cc(Cl)c(C(=O)N2N=C(c3ccc4ccccc4c3)CC2c2ccccc2O)n1 (stereo unspecified) | 71.5* | -3.4 | 4.8 | 4.4 | 42.8
